# According to article PMC4336329 (PLoS ONE, 2015):
# Screen size: about 310,000 compounds; about 14,000 (4.5%) showed an effect of 50% or more. Effects have a minus sign here. The list comes from a sample in which strong results are over-represented; it also holds similar structures and randomly drawn compounds.
# Target: human ether-à-go-go-related gene (hERG) potassium channel (human, UniProt Q12809)
# Experiment: primary screen, population patch clamp on CHO cells stably expressing hERG; higher = less effect of the substance
# 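Note: peak tail current of the secondary pulse compared with the same well before compound.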
# human ether-à-go-go-related gene (hERG) potassium channel, sequence (Q12809 whole entry, looked up): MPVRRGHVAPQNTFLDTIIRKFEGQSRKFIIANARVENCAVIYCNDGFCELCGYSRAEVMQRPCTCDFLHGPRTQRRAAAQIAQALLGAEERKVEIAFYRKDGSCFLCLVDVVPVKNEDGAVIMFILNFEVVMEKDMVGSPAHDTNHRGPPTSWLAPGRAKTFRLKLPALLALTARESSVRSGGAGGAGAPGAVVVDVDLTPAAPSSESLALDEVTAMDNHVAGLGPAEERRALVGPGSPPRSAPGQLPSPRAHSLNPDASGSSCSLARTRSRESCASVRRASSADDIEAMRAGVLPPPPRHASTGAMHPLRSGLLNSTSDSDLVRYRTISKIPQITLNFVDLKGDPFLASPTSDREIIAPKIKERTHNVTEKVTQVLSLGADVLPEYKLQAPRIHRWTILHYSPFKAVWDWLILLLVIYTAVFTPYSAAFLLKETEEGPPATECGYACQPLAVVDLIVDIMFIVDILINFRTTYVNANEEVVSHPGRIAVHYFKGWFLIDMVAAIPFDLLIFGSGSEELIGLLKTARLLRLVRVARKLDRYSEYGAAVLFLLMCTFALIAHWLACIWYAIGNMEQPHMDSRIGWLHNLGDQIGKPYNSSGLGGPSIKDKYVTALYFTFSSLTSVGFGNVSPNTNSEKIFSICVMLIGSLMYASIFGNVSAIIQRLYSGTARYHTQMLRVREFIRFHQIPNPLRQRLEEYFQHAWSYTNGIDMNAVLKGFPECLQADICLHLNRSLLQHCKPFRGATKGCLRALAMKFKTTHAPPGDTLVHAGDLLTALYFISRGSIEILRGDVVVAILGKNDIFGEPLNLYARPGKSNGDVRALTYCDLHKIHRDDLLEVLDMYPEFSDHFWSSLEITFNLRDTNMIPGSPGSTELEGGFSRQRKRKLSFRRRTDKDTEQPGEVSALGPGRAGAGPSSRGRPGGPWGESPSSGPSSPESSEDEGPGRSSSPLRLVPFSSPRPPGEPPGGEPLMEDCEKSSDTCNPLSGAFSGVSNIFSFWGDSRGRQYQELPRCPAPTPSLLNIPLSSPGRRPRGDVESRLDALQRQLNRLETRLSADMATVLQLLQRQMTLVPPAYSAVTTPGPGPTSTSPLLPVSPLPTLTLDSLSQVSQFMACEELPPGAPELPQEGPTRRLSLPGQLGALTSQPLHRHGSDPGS
row,Structure (SMILES),"hERG current change (%, negative = inhibition) at 10uM [%]"
1,CCCc1n[nH]c(=O)c2c1nnn2Cc1ccccc1,4.86
2,O=C(CSc1n[nH]c(-c2ccccn2)n1)Nc1ccccc1F,-1.74
3,Cc1cc(=O)[nH]c(SCC(=O)Nc2ccc(S(=O)(=O)N3CCOCC3)cc2)n1,-3.3
4,COc1ccc(/C=C2\SC(=O)N(CCC(=O)NCCCn3ccnc3)C2=O)cc1,-43.2
5,O=C(CN1CCN(S(=O)(=O)c2ccc(Br)cc2)CC1)N/N=C/c1ccccc1C(=O)O,14.2
6,CC(C)n1cnc2c(Nc3ccc(F)c(Cl)c3)nc(NCCO)nc21,-39
7,O=[N+]([O-])c1ccc(Nc2ccccc2)c2nonc12,-8.36
8,O=C(C[n+]1ccccc1)N/N=C/c1cccs1.[Cl-],12
9,O=C(CN1CCC(C(=O)c2ccc(F)cc2)CC1)Nc1ccccc1,-29.7
10,O=C(CCc1ccncc1)NC1CCCc2c1cnn2-c1cc(F)cc(F)c1 (stereo not drawn),-56.5
11,COc1ccccc1-n1ccnc1SCC(=O)NC(C)(C)C,13.3
12,COc1cccc(=O)c2c(C)n(-c3ccc(C(=O)O)cc3)c(C)c12,6.33
13,CCn1c(SCc2nc3ccccc3c(=O)[nH]2)nnc1-c1ccncc1,-11.7
14,Fc1cnc(N/N=C/c2ccc(-c3ccc(Br)cc3)o2)nc1N1CCOCC1,-15.8
15,NC(=O)CSc1cn(Cc2ccc(F)cc2)c2ccccc12,2.24
16,Cc1oc(-c2ccc(Cl)cc2)nc1CN1CCCC(C(=O)NCc2cccnc2)C1 (stereo not drawn),-60.8
17,CCN1CCN(c2c(Cl)cccc2NC(=O)c2ccc(Br)o2)CC1,-73.6
18,O=c1c(Br)c(N2CCCCC2)cnn1-c1ccccc1,-16.5
19,CCOC(=O)C1(CCOc2ccccc2)CCN(Cc2cccc(OCCO)c2)CC1,-83.4
20,CC(NC(=O)Cn1cc2c(n1)CCCCC2)c1ccccc1 (stereo not drawn),1.69
21,Cc1ccc(NC(=O)CSc2nnc(-c3ccccn3)n2N)cc1F,-48.5
22,COc1ccc2nc(NCCCNC(=O)c3cc(OC)c(OC)c(OC)c3)c(C#N)cc2c1,-11
23,O=C(NC1CCCc2c1cnn2-c1cc(F)cc(F)c1)c1cc[n+]([O-])cc1 (stereo not drawn),-37.1

row,Structure (SMILES),"hERG current change (%, negative = inhibition) at 10uM [%]"
1,O=C(N/N=C/c1ccccc1O)C1CCCC1,8.05
2,CCn1cc(S(=O)(=O)Nc2nc3ccc(OC)cc3s2)cn1,19.7
3,COCCn1c(C)cc(C(=O)CSc2ccc3ccccc3n2)c1C,-0.727
4,COc1ccc(N(CC(=O)N/N=C/c2cccnc2)S(=O)(=O)c2ccc(C)cc2)cc1OC,-14.2
5,CCOc1ccc2nc(N(CCCN(C)C)C(=O)c3ccc4c(c3)CCCC4)sc2c1.Cl,-14.1
6,CCOC(=O)c1oc2ccc(/C=N/O)c(Cl)c2c1C,37.3
7,CC1=C(C)CC(C(=O)NNC(=O)c2cccc(Cl)c2)C(C(=O)O)C1 (stereo not drawn),12.3
8,COc1ccc(C(=O)NC2CC2)cc1OC1CCN(C(C)CSC)CC1 (stereo not drawn),-75.4
9,Nc1nc(CN2CCc3ccccc3C2)nc(Nc2ccccc2)n1,-51
10,COc1ccc(NS(=O)(=O)c2cccc(NC(=O)C3=NN(c4ccccc4)C(=O)CC3)c2)cc1,-35.1
11,Cc1ccc(Cn2c(C(CO)Nc3nc(-c4ccc(Cl)c([N+](=O)[O-])c4)cs3)nc3ccccc32)cc1 (stereo not drawn),7.56
12,CC(NC(=O)C1C(=O)N(CCO)C2(C)CC1c1ccccc1O2)c1ccccc1 (stereo not drawn),-14.4
13,Cc1n[nH]c(C)c1S(=O)(=O)N1CCCC(C(=O)NCC2COc3ccccc3O2)C1 (stereo not drawn),0.365
14,COC(=O)c1ccc(/C=N\N2CCN(Cc3ccc(C)cc3)CC2)cc1,9.51
15,CNC(=O)/C(=C\C=C\c1ccccc1)NC(=O)c1ccc([N+](=O)[O-])cc1,-77.6
16,CCn1cc(CN2CCc3c([nH]c4ccccc34)C2c2cccc(O)c2)c(C)n1 (stereo not drawn),-18.8
17,COP(=O)(NS(=O)(=O)c1ccccc1)OC,19.9
18,COC(=O)C1=C(C(=O)OC)[C@@H]2N(C)c3ccccc3[C@@]23C[C@@H](C(=O)OC)N(C(=O)c2ccc(Br)cc2)C3=N1,-1.06
19,O=C1CCCN1CN(C(=O)c1ccc2c(c1)OCO2)c1cccc(Cl)c1,-7.64
20,Cc1ccc(N(C(=O)c2nsc(Cl)c2Cl)C(C(=O)NC2CCCC2)c2ccc(O)cc2)cc1C (stereo not drawn),9.52
21,COCCN1CCC(CNCc2cn[nH]c2-c2ccc(C)c(C)c2)C1 (stereo not drawn),-3.39
22,O=C1c2ccccc2C(=O)N1CCc1nc2ccccc2c(=O)n1Cc1ccco1,-61.8
